Assay results published in paper PMC8384837, “Expanding the binding specificity for RNA recognition by a PUF domain”.

Tests used:
Experiment in all cases: yeast three-hybrid, YBZ-1, SC-Leu-His + 0.5 mM 3-AT, 4 days
Conditions in all cases: tags: N-Gal4 AD-HA kept; label: inside an RPR1-promoter hybrid RNA with tandem MS2 sites; ssRNA
[1] = molecular target: PUM1 PUF domain R1-YVR (Homo sapiens, UniProt Q14671 828-1176, S863Y;R864V;Q867R)
In short: (§1)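 Pumilio-1 PUF domain libraries, randomized (NNK) at the three base-contacting residues of each repeat, were co-expressed with matching RNA elements from a centromeric plasmid in strain YBZ-1 (LexA–MS2 coat fusion, HIS3 reporter). Transformants were plated on SC-Leu (input) and SC-Leu-His + 0.5 mM 3-AT (selection) for four days, and repeat regions were PCR-amplified and Illumina-sequenced. The interaction score is the log2 change in variant frequency from input to selection, with pseudocount 1 where absent.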

[2] = molecular target: PUM1 PUF domain R5-LHA (Homo sapiens, UniProt Q14671 828-1176, C1007L;R1008H;Q1011A)
In short: as §1

[3] = molecular target: PUM1 PUF domain R5-RRR (Homo sapiens, UniProt Q14671 828-1176, C1007R;Q1011R)
In short: as §1

[4] = molecular target: PUM1 PUF domain R8-KFF (Homo sapiens, UniProt Q14671 828-1176, N1122K;Y1123F;Q1126F)
In short: as §1

[5] = molecular target: PUM1 PUF domain R8-HFV (Homo sapiens, UniProt Q14671 828-1176, N1122H;Y1123F;Q1126V)
In short: as §1

[6] = molecular target: PUM1 PUF domain R8-RYE (Homo sapiens, UniProt Q14671 828-1176, N1122R;Q1126E)
In short: as §1

[7] = molecular target: PUM1 PUF domain R5-RTR (Homo sapiens, UniProt Q14671 828-1176, C1007R;R1008T;Q1011R)
In short: as §1

[8] = molecular target: PUM1 PUF domain R1-KGV (Homo sapiens, UniProt Q14671 828-1176, S863K;R864G;Q867V)
In short: as §1

[9] = molecular target: PUM1 PUF domain R3-RSS (Homo sapiens, UniProt Q14671 828-1176, C935R;R936S;Q939S)
In short: as §1

[10] = molecular target: PUM1 PUF domain R7-ATR (Homo sapiens, UniProt Q14671 828-1176, S1079A;N1080T;E1083R)
In short: as §1

Sequence of PUM1 PUF domain R5-LHA (Q14671 828-1176 C1007L/R1008H/Q1011A): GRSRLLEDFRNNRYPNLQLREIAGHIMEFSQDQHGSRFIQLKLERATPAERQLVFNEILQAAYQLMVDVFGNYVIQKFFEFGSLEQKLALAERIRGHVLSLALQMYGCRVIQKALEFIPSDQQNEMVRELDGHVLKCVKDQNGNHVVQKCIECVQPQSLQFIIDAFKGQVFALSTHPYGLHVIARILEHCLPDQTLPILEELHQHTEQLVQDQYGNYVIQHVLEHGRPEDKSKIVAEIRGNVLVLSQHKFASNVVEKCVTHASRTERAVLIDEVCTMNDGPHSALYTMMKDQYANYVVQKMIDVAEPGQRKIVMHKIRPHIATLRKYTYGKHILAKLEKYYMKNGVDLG
Sequence of PUM1 PUF domain R8-KFF (Q14671 828-1176 N1122K/Y1123F/Q1126F): as the sequence (Q14671 828-1176 C1007L/R1008H/Q1011A) above, with L180C, H181R, A184Q, N295K, Y296F, Q299F counted along it
Sequence of PUM1 PUF domain R5-RRR (Q14671 828-1176 C1007R/Q1011R): as the sequence (Q14671 828-1176 C1007L/R1008H/Q1011A) above, with L180R, H181R, A184R counted along it
Sequence of PUM1 PUF domain R1-YVR (Q14671 828-1176 S863Y/R864V/Q867R): as the sequence (Q14671 828-1176 C1007L/R1008H/Q1011A) above, with S36Y, R37V, Q40R, L180C, H181R, A184Q counted along it

## GGCUAGAACUAGUGGAUCCCCCGGCGCCCGGCGGCUCGAGCCCGGGUAAGUGUAAAUGGUCUGCAUGCCGCCGGGCGCCAUGCCUGCAGGUCGACUCUAGAAAACAUG
[1]
  binding signal: 3.38 log2 enrichment (interaction score)

## GGCUAGAACUAGUGGAUCCCCCGGCGCCCGGCGGCUCGAGCCCGGGUAAGUGUAAAUAGUCUGCAUGCCGCCGGGCGCCAUGCCUGCAGGUCGACUCUAGAAAACAUG
[2]
  binding signal: 2.04 log2 enrichment (interaction score)
[3]
  binding signal: 2.32 log2 enrichment (interaction score)
[4]
  binding signal: 2.66 log2 enrichment (interaction score)
[5]
  binding signal: 2.65 log2 enrichment (interaction score)

## GGCUAGAACUAGUGGAUCCCCCGGCGCCCGGCGGCUCGAGCCCGGGUAAGCGUAAAUAGUCUGCAUGCCGCCGGGCGCCAUGCCUGCAGGUCGACUCUAGAAAACAUG
[6]
  binding signal: 3.48 log2 enrichment (interaction score)
[4]
  binding signal: 2.98 log2 enrichment (interaction score)
[5]
  binding signal: 3.91 log2 enrichment (interaction score)

## GGCUAGAACUAGUGGAUCCCCCGGCGCCCGGCGGCUCGAGCCCGGGUAAGUGUUAAUAGUCUGCAUGCCGCCGGGCGCCAUGCCUGCAGGUCGACUCUAGAAAACAUG
[7]
  binding signal: 2.56 log2 enrichment (interaction score)
[2]
  binding signal: 4.62 log2 enrichment (interaction score)
[3]
  binding signal: 4.33 log2 enrichment (interaction score)

## GGCUAGAACUAGUGGAUCCCCCGGCGCCCGGCGGCUCGAGCCCGGGUAAGUGUCAAUAGUCUGCAUGCCGCCGGGCGCCAUGCCUGCAGGUCGACUCUAGAAAACAUG
[7]
  binding signal: 3.19 log2 enrichment (interaction score)
[2]
  binding signal: 3 log2 enrichment (interaction score)
[3]
  binding signal: 4.35 log2 enrichment (interaction score)

## GGCUAGAACUAGUGGAUCCCCCGGCGCCCGGCGGCUCGAGCCCGGGUAAGUGUAAAUUGUCUGCAUGCCGCCGGGCGCCAUGCCUGCAGGUCGACUCUAGAAAACAUG
[1]
  binding signal: 6.97 log2 enrichment (interaction score)
[8]
  binding signal: 3.66 log2 enrichment (interaction score)

## GGCUAGAACUAGUGGAUCCCCCGGCGCCCGGCGGCUCGAGCCCGGGUAAGUGUGAAUAGUCUGCAUGCCGCCGGGCGCCAUGCCUGCAGGUCGACUCUAGAAAACAUG
[3]
  binding signal: 1.36 log2 enrichment (interaction score)

## GGCUAGAACUAGUGGAUCCCCCGGCGCCCGGCGGCUCGAGCCCGGGUAAGUGUAAUUAGUCUGCAUGCCGCCGGGCGCCAUGCCUGCAGGUCGACUCUAGAAAACAUG
[9]
  binding signal: 3.63 log2 enrichment (interaction score)

## GGCUAGAACUAGUGGAUCCCCCGGCGCCCGGCGGCUCGAGCCCGGGUAAGGGUAAAUAGUCUGCAUGCCGCCGGGCGCCAUGCCUGCAGGUCGACUCUAGAAAACAUG
[4]
  binding signal: 2.27 log2 enrichment (interaction score)

## GGCUAGAACUAGUGGAUCCCCCGGCGCCCGGCGGCUCGAGCCCGGGUAAGUGUAAAUCGUCUGCAUGCCGCCGGGCGCCAUGCCUGCAGGUCGACUCUAGAAAACAUG
[1]
  binding signal: 6.93 log2 enrichment (interaction score)
[8]
  binding signal: 4.16 log2 enrichment (interaction score)

## GGCUAGAACUAGUGGAUCCCCCGGCGCCCGGCGGCUCGAGCCCGGGUAAGUUUAAAUAGUCUGCAUGCCGCCGGGCGCCAUGCCUGCAGGUCGACUCUAGAAAACAUG
[10]
  binding signal: 3.43 log2 enrichment (interaction score)

## GGCUAGAACUAGUGGAUCCCCCGGCGCCCGGCGGCUCGAGCCCGGGUAAGUGUAAGUAGUCUGCAUGCCGCCGGGCGCCAUGCCUGCAGGUCGACUCUAGAAAACAUG
[9]
  binding signal: 0.48 log2 enrichment (interaction score)
